Source: PubChem
RGS12 GoLoco inh = qHTS Assay for Inhibitors of RGS12 GoLoco Motif Activity (Red Fluorophore) | Gai1:RGS12 GoLoco peptide FP, rhodamine, 10 min | Potency, µM (titrated, usually from 61.6 µM), for the others: at the highest dose activity, negative = inhibition, usual class: inhibitors | actives 0.44% (n = 230,000) | AID 880, 2007; active = well fitted inhibition curve with a large enough effect, not every such curve was filed as active; inactive = no such curve, though single readings can be large or run the other way; note: nearly all actives have a fitted effect of over 30% in size
MBNL1 CUG block = qHTS Assay for Inhibitors of MBNL1-poly(CUG) RNA binding; Muscleblind-like protein 1 (Homo sapiens), Q9NR56; TR-FRET MBNL1-His/biotin-(CUG)12 binding, 665/545 ratio; Potency, µM (titrated, usually from 57.5 µM), without a hit: top-dose activity change, negative = inhibition, hits mostly inhibitors; actives 0.036% (n = 280,000); AID 2675, 2010; active = well fitted inhibition curve with a large enough effect in the signal ratio, with a control signal flat, not every such curve was filed as active; inconclusive = small, poorly fitted or top-dose-only effect, or effect the other way, or a change in a side signal; inactive = no such curve, though single readings can be large or run the other way; the % refers to the signal ratio
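Compounds (final 92 nM to 58 uM) are added to His-tagged MBNL1 and biotin-(CUG)12, then terbium anti-His antibody and streptavidin-XL665 (5 nM final). After 60 min at room temperature, the 665/545 nm ratio is read.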
Tb PFK block = qHTS Assay to Find Inhibitors of T. brucei phosphofructokinase | ATP-dependent 6-phosphofructokinase (Trypanosoma brucei brucei), O15648 | T. brucei PFK, ADP-Glo luminescence | Potency, µM (top dose mostly 57.5 µM), for inactives: at the top dose activity, negative = inhibition, actives largely listed as inhibitors | actives 0.17% (n = 330,000) | AID 485367, 2010;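 note: 0% = uninhibited 1x PFK enzyme wells and -100% = no-enzyme wells; nearly all actives have a fitted effect of over 60% in size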
Target sequence (O15648 whole entry, looked up): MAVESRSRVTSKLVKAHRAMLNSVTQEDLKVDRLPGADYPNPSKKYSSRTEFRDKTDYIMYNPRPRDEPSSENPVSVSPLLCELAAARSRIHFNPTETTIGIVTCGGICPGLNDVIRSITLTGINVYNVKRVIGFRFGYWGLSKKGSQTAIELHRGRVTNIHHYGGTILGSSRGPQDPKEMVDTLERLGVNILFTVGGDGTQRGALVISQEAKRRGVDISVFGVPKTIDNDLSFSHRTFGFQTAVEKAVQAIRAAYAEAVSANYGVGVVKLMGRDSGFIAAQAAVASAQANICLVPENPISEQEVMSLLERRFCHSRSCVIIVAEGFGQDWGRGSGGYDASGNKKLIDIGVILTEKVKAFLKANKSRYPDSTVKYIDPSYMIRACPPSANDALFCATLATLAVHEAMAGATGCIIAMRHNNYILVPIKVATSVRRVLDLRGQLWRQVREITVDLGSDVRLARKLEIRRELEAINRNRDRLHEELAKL
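In TEA buffer at pH 8.0 with 5 mM MgCl2, enzyme (1.25 nM) converted F6P (0.5 mM) and ATP (0.1 mM) for 45 min at room temperature. ADP product was read by luciferase luminescence.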
IMPase Li cell = qHTS Assay for Identifying the Cell-Membrane Permeable IMPase Inhibitors: Potentiation with Lithium; AID 1457, 2008; Potency, µM (titrated, usually from 59.4 µM), without a hit: at the highest dose activity, negative = IMPase inhibition, usual class: inhibitors; actives 0.35% (n = 210,000); CHO-M1 cells, IP1 TR-FRET (IP-One), carbachol + lithium;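 note: IP1 builds up when IMPase is blocked and the TR-FRET signal falls; plate controls were basal vehicle for no effect and high inhibitor control for full effect; nearly all actives have a fitted effect of over 50% in size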
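IP1 accumulation measured by competitive TR-FRET in lysed CHO-M1 cells after 30 min compound exposure at 37C, with a small lithium addition to potentiate weak responses. Hill-equation AC50 from ratio and donor-channel data.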
NPSR antag = qHTS Assay for Antagonists of the Neuropeptide S Receptor: cAMP Signal Transduction; Q6W5P4; CHO-NPSR cells, cAMP TR-FRET, antagonist mode; Potency, µM (series often up to 38.3 µM), without a hit: at the top dose activity change, negative = inhibition, hits mostly inhibitors; actives 1% (n = 220,000); AID 1461, 2008; note: nearly all actives have a fitted effect of over 50% in size
* hit, by the source's call; u = inconclusive; x = not tested or not shown; ! = a repeat was not active; [ ] = remark or other dose. The entries come from a sample that favours hits as a whole. Unless noted, calls come from the whole dose curve; as a rule, active = well fitted curve in the direction sought with a large enough effect; inconclusive = small, poorly fitted or top-dose-only effect, or another doubt; inactive = no such curve, though single readings can be large; an effect the other way counts as inactive or inconclusive. Unless noted, % is set by controls: 0 for no effect and ±100 for the full control effect; potency is the fitted concentration of half-maximal effect.

SMILES	RGS12 GoLoco inh	MBNL1 CUG block	Tb PFK block	IMPase Li cell	NPSR antag
Cc1nn(CC(O)CN2c3ccccc3Sc3ccccc32)c(C)c1Br (stereo not drawn)	-6%	-7%	3%	13%[38.3 µM]	6.3µM*
COc1ccc(C2(c3ccc(OC)cc3)NC(=O)N(CC(=O)NCC(C)c3ccccc3)C2=O)cc1 (stereo not drawn)	x	x	-1%	x	x
CCc1ccc(S(=O)(=O)/N=C2\C=C(Nc3ccc(O)cc3)C(=O)c3ccccc32)cc1	x	u	-10%	x	x
CCCCn1nnnc1SCC(=O)Nc1ccc(N(C)C)cc1	10µM*	-1%	2%	-8%[38.3 µM]	-19%[46.1 µM]
Cc1ccc(-c2cc(C(F)F)n3ncc(C(=O)Nc4c(C)nn(Cc5ccccc5Cl)c4C)c3n2)cc1	7%	-7%	0%	38%[38.3 µM]	4µM*
COc1ccc(N2CCN(c3ccc(NC(=O)C4CCCCC4)cc3C#N)CC2)cc1	-8%	7%	0%	u	-9%[46.1 µM]
O=[N+]([O-])c1ccc(CS(=O)(=O)c2ncn[nH]2)cc1	x	u	5%	x	x
O=C(c1ccc(S(=O)(=O)c2cccc(Cl)c2)c([N+](=O)[O-])c1)N1CCN(c2ccccn2)CC1	3%	u	1%	13%	7%
O=c1c(O)c(-c2ccc(O)cc2)oc2cc(O)ccc12	-12%	x	x	-19%	x
Cc1nnc(N2C(=O)C(O)=C(C(=O)c3ccco3)C2c2cccc3ccccc23)s1 (stereo not drawn)	6%	u	-1%	x	-41%
O=C(CN1Cc2ccccc2C1=O)Nc1ccc2c(c1)OCCO2	x	-1%	2%	x	x
CC(C)N=c1cc2n(-c3ccc(Cl)cc3)c3ccccc3nc-2cc1Nc1ccc(Cl)cc1	10µM*	x	x	12%	x
O=c1c(O)c(-c2ccc(O)c(O)c2)oc2cc(O)ccc12	-2%	x	x	11µM*!	x
O=C(O)c1cccc(N2C(=O)/C(=C/c3ccc([N+](=O)[O-])cc3)C=C2c2ccccc2)c1	125%	5%	-4%	-8%	5µM*
N#Cc1ccc(CN2CCN(C(=O)c3cccc(S(=O)(=O)N4CCCCCC4)c3)CC2)cc1	x	x	0%	x	x
Cc1nc(Nc2ccc3c(c2)OCCO3)c2c(C)c(C)sc2n1	43%	x	-3%	24%	-17%
CC1(c2ccc(OC(F)F)cc2)NC(=O)N(CC(=O)Nc2ccc(Cl)cc2F)C1=O (stereo not drawn)	x	-3%	4%	x	x
C[N+]1(CC#CC(O)(c2ccccc2)c2ccccc2)CCCC1	-40%	-13%[11.5 µM]	-6%	20%	7%
CC(OC(=O)/C=C/c1ccc2ccccc2n1)C(=O)Nc1ccc(S(N)(=O)=O)cc1 (stereo not drawn)	x	x	-8%	x	x
O=C(N/N=C/c1cc2c3c(c1O)CCCN3CCC2)c1ccccc1O	28µM*	u	27%	14%	-11%
COc1cc(OC)c(OC)cc1/C=C1\Oc2cc(OCC(=O)N3Cc4ccccc4C[C@H]3C(=O)O)ccc2C1=O	x	u	12µM*	x	x
N#CCc1ccc(Oc2ncc(C(F)(F)F)cc2Cl)cc1	7%	x	0%	-6%	-8%
COc1cccc(C2/C(=C(\O)c3ccc(OC)c(OC)c3)C(=O)C(=O)N2c2cc(C)on2)c1 (stereo not drawn)	8%	64%	-2%	10µM*	9%[7.67 µM]
NC(=O)c1ccc(SCC(=O)OCC(=O)NC2CCCCCCC2)c([N+](=O)[O-])c1	x	x	1%	x	x
COc1cc2c(cc1OC)-c1cc3ccc4c(c3c[n+]1CC2)OCO4	2%	u	0%	26%	13µM*
CC[C@]12c3[nH]c4ccc(Cl)cc4c3CCN1C(=O)[C@@H](CC(=O)NCCC1=CCCCC1)C[C@@H]2C(=O)N1CCN(C(=O)C2CC2)CC1	x	x	2%	x	x
Cc1ccc2c(Cl)cc(Cl)c(OCC(=O)OCC(=O)Nc3ccc(C#N)cc3)c2n1	20µM*	x	-11%	-6%	0%
O=C(c1ccc2c(c1)[nH]c(=S)n1c3ccccc3nc21)N1CCN(c2ncccn2)CC1	9%	-7%	1%	7.1µM*	-7%[46.1 µM]
N#C/C(C(N)=O)=c1/ccc2c(c1)N1C3=C(CCCC3)CC3CCCCC31N=2 (stereo not drawn)	18%	u	-3%	88%[38.3 µM]	10µM*
